Results from the supplement of paper PMC6279402.
± gives the standard deviation of the averaged measurements.

Tested on: A549
Assay: relative viability (normalised to negative control = 1, bortezomib = 0) (fraction); higher = less cytotoxic
Settings: inflammatory serum-free RHB-A with cytokines + LPS, 5 d + 24 h CellTiter-Blue
Protocol: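 A549 KRAS-mutant NSCLC cells, pre-treated 5 µM GSK126 or vehicle (DMSO), were seeded at 250 cells/well in 384-well plates in serum-free RHB-A medium with inflammatory cytokines/LPS and treated with Selleck kinase inhibitor and NCI oncology compounds at 30 or 300 nM in triplicate, refreshed at 48 h. Viability was read by CellTiter-Blue after 5 d plus 24 h and normalised per plate with cellHTS2 (mean of bortezomib positive control = 0, mean of negative control = 1).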

[1] = compound 30 nM, GSK126 pretreatment: 5 uM GSK126
[2] = compound 30 nM, GSK126 pretreatment: none (vehicle)
[3] = compound 300 nM, GSK126 pretreatment: 5 uM GSK126
[4] = compound 300 nM, GSK126 pretreatment: none (vehicle)

| SMILES | relative viability [1] | relative viability [2] | relative viability [3] | relative viability [4] |
| --- | --- | --- | --- | --- |
| Cc1c2oc3c(C)ccc(C(=O)N[C@@H]4C(=O)N[C@H](C(C)C)C(=O)N5CCC[C@H]5C(=O)N(C)CC(=O)N(C)[C@@H](C(C)C)C(=O)O[C@@H]4C)c3nc-2c(C(=O)N[C@@H]2C(=O)N[C@H](C(C)C)C(=O)N3CCC[C@H]3C(=O)N(C)CC(=O)N(C)[C@@H](C(C)C)C(=O)O[C@@H]2C)c(N)c1=O [Dactinomycin] | -0.00158 ± 0.00097 | 0.00574 ± 0.0057 | -0.00171 ± 0.00059 | 0.00607 ± 0.0081 |
| Cc1cc(Nc2nc(N[C@@H](C)c3ncc(F)cn3)ncc2Cl)[nH]n1 | 0.912 ± 0.1 | 0.872 ± 0.08 | 1.15 ± 0.076 | 1.13 ± 0.017 |
| C/C(=C\c1csc(C)n1)[C@@H]1C[C@@H]2O[C@]2(C)CCC[C@H](C)[C@H](O)[C@@H](C)C(=O)C(C)(C)[C@@H](O)CC(=O)N1 [Ixabepilone] | 0.464 ± 0.084 | 0.269 ± 0.068 | 0.386 ± 0.016 | 0.288 ± 0.043 |
| O=C(NC1CCNCC1)c1n[nH]cc1NC(=O)c1c(Cl)cccc1Cl | 0.969 ± 0.17 | 0.924 ± 0.074 | 0.0464 ± 0.029 | 0.136 ± 0.057 |
| CC(=O)Nc1cccc(-n2c(=O)n(C3CC3)c(=O)c3c(Nc4ccc(I)cc4F)n(C)c(=O)c(C)c32)c1 | 0.144 ± 0.01 | 0.171 ± 0.011 | 0.0602 ± 0.013 | 0.0354 ± 0.0045 |
| Cc1cnc(-c2cnc(NCCNc3ccc(C#N)cn3)nc2-c2ccc(Cl)cc2Cl)[nH]1 | 0.847 ± 0.064 | 0.834 ± 0.016 | 0.788 ± 0.059 | 0.732 ± 0.097 |
| O=P(O)(O)C(O)(Cn1ccnc1)P(=O)(O)O [Zoledronic acid; Zolendronic acid] | 0.936 ± 0.023 | 0.924 ± 0.15 | 1.09 ± 0.12 | 1.08 ± 0.051 |
| COc1cc(Nc2ncc(F)c(Nc3ccc4c(n3)N(COP(=O)(O)O)C(=O)C(C)(C)O4)n2)cc(OC)c1OC | 0.929 ± 0.03 | 0.888 ± 0.056 | 0.952 ± 0.013 | 0.983 ± 0.067 |
| Cn1c(=O)c(F)c(Nc2ccc(I)cc2F)c2c(=O)n(C[C@@H](O)CO)cnc21 | 0.156 ± 0.017 | 0.1847 ± 0.0015 | 0.0544 ± 0.0097 | 0.0397 ± 0.0058 |
| O=C(O)c1ccc2c(c1)nc(Nc1cccc(Cl)c1)c1ccncc12 | 0.707 ± 0.14 | 0.761 ± 0.04 | 0.728 ± 0.11 | 0.839 ± 0.12 |
